Rows were chosen to be rich in hits. Some 4.5% of all compounds tested hit in one or more screens of this group.
Gli-Sufu block: blocks Gli-Sufu signaling in a luciferase reporter; Sufu-KO-LIGHT fibroblasts, Gli luciferase reporter luminescence; inhibition, % at 5 µM; 340,000 tested, 0.74% active;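 active = inhibition above about 55%, limit read from the data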;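 also: 0% = DMSO-treated cells and 100% = wells with medium but no cells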
aSyn UTR inh: MLPCN primary screen, SNCA 5' untranslated region; alpha-synuclein 5'UTR reporter, inhibitor activity; inhibition, % (tested at 7.5 µM); 300,000 tested, 0.82% active; AID 1813; in the data active = inhibition above about 60%;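 also: H4 neuroglioblastoma cells stably carrying SNCA 5'UTR luciferase fusion; 0% = DMSO wells and 100% = positive control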
697 NFkB inh: lowers PMA/ionomycin-induced NF-kB signal in 697 B cells; 697 B-cell NF-kB luciferase reporter, 16 h; inhibition, % at 4 µM; 330,000 tested, 0.33% active; AID 435022; in the data active = inhibition above about 35%
Mdm2 MdmX PPI: inhibitors of human Mdm2/MdmX interaction | AID 485346 | 330,000 tested, 3% active | inhibition, % at 8 µM | O15151+Q00987 | SaOS-2 split-luciferase Mdm2/MdmX complementation, luminescence;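 active = inhibition of at least 50% at 8 µM in the primary screen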
Target sequence (O15151 whole entry, looked up): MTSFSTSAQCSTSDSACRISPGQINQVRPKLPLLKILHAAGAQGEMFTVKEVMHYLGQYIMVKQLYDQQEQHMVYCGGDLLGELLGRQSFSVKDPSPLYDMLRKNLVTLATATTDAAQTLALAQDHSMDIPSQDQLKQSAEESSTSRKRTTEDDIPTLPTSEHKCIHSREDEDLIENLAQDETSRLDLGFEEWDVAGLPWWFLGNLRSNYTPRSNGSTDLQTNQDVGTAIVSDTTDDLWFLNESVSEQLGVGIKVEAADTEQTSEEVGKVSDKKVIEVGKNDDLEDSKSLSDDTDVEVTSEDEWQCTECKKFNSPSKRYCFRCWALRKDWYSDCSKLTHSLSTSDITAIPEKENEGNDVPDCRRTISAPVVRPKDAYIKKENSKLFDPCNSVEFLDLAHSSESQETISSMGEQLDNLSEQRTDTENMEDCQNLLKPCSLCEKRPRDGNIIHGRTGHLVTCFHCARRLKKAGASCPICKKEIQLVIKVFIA
Target sequence (Q00987 whole entry, looked up): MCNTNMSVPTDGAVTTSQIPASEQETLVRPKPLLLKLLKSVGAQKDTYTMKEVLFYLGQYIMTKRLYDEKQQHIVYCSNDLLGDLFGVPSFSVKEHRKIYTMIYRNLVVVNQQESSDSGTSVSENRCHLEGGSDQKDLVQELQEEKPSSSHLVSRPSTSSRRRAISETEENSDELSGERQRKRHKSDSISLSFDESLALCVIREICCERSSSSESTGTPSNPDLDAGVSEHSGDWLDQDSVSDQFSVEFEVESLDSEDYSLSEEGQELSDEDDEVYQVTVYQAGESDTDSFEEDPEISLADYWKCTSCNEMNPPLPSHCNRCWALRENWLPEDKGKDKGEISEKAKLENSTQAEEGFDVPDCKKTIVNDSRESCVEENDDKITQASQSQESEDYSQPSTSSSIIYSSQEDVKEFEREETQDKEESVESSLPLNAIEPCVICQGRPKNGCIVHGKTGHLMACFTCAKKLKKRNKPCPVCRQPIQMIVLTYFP
CSC inhib: blocks cancer stem cells. inhibition, % at 7.5 µM. cancer stem cell-like cells viability, luminescence. AID 2717. 300,000 tested, 1.1% active; in the data active = inhibition above about 75%; tested in HMLE shEcad cells
Jurkat NFkB inh: lowers PMA/ionomycin-induced NF-kB signal in Jurkat cells. inhibition, % at 4 µM. PMA/ionomycin-induced NF-kB luciferase reporter, luminescence. AID 435003. 330,000 tested, 0.53% active; in the data active = inhibition above about 50%
Gli antag conf: confirmation of Gli-SUFU pathway antagonists | inhibition, % at 5 µM | shares compounds with Gli-Sufu block | Sufu-KO-LIGHT cells, Gli luciferase reporter, luminescence | 2,500 tested, 40% active;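 active = mean inhibition at 5 µM reaching about 45%, limit read from the data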;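 also: plate controls were DMSO-treated cells for no effect and wells lacking cells for full effect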
Gli cytotox: counter-screen for Gli-SUFU antagonists: cytotoxicity | cytotoxicity, % at 5 µM | shares compounds with Gli-Sufu block | 2,500 tested, 32% active | Sufu-KO-LIGHT cells cytotoxicity, ATP luminescence;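 active = mean cytotoxicity at 5 µM above about 25%, limit read from the data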;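 also: cells exposed to compound overnight for roughly 16 to 18 hours; plate controls were DMSO wells with cells for no effect and medium without cells for full effect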
Wnt3a counter: counter-screen for Gli-SUFU antagonists: Wnt3a reporter inhibition; shares compounds with Gli-Sufu block; inhibition, % at 6.25 µM; Wnt-LIGHT cells, Wnt3a-driven luciferase reporter, luminescence; 2,500 tested, 20% active;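 active = mean inhibition above about 25%, limit read from the data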
Numbers without * were called inactive; · = no result given.

SMILES	Gli-Sufu block	aSyn UTR inh	697 NFkB inh	Mdm2 MdmX PPI	CSC inhib	Jurkat NFkB inh	Gli antag conf	Gli cytotox	Wnt3a counter
COc1cccc(NC(=O)CSc2nc3ccccc3cc2Cc2ccccc2)c1	5.6	21.7	3.8	14.4	4.2	12.9	·	·	·
CC(C)(C)OC(=O)NCc1ccc(CNC(=O)c2[nH]cnc2C(=O)N[C@@H](Cc2ccccc2)C(=O)OCc2ccccc2)cc1	-7.0	-13.0	8.9	2.8	1.4	4.0	·	·	·
COc1ccc(/C=C(\NC(=O)c2ccccc2)C(=O)NCc2ccco2)cc1OC	0.7	-3.1	5.8	8.2	-23.3	23.2	·	·	·
O=C(NCCCc1nc2ccccc2[nH]1)c1cccs1	-2.1	14.5	4.1	15.6	-11.5	5.2	·	·	·
COc1cccc(Cn2c(-c3cccs3)noc2=O)c1	99.1*	0.6	-8.6	-34.3	-3.1	3.0	19.9	8.3	-37.4
Cc1ccc(C2=Nc3ccccc3SC(c3cccc([N+](=O)[O-])c3)C2)cc1 (centres undefined)	-6.7	-113.2	-15.0	-9.0	24.6	-23.5	·	·	·
CC(Sc1nnc2n1CCCCC2)C(=O)Nc1cccc(S(=O)(=O)N2CCOCC2)c1 (centres undefined)	-2.9	·	-22.0	10.5	·	-3.8	·	·	·
O=C(N/N=C/c1ccc2c(c1)OCO2)c1cccs1	-114.1	-134.6	-95.2	-84.0	-3.1	-72.2	·	·	·
O=C(OCCOc1cccc(Cl)c1)c1cc(S(=O)(=O)N2CCCCC2)ccc1N1CCOCC1	63.9*	-12.1	-33.9	12.3	23.8	26.4	66.3*	35.7*	19.5
COc1ccc(N(CC(=O)NC2CCCCCC2)S(=O)(=O)c2c(C)nn(C)c2C)cc1	50.6	·	-2.7	14.3	·	-7.6	8.6	-6.1	-34.2
CCC(=O)Nc1nonc1-c1nc2ccccc2n1N(C(=O)CC)C(=O)CC	-0.7	9.8	26.2	25.5	10.8	-4.3	·	·	·
COC(=O)C1CCN(C(=O)c2sc3nc(-c4ccc(F)cc4)cn3c2C)CC1	-2.4	-21.4	14.1	15.1	17.5	-3.1	·	·	·
O=C(c1cnn2c(C(F)(F)F)cc(-c3ccccc3)nc12)N1CCCc2ccccc21	3.3	25.6	-18.2	2.2	-10.4	-11.7	·	·	·
Nc1nc(CCl)nc(Nc2ccccc2)n1	-3.1	-53.2	10.3	36.2	-1.6	15.5	·	·	·
CCNCc1nc2cc(Cl)ccc2c(=O)[nH]1	-2.5	2.4	14.5	8.8	-11.5	-11.4	·	·	·
CCCCCCCn1c(=O)c(C(=O)OC)c(N)c2ccccc21	38.6	18.4	-25.8	30.8	0.7	10.6	·	·	·
O=c1[nH]c(=O)c2cc3ccccc3nc2[nH]1	-6.6	·	·	·	·	·	·	·	·
Cc1cc(NC(=O)C2CCN(S(=O)(=O)Cc3ccccc3)CC2)ccc1-n1cnnn1	59.9*	10.0	14.8	26.8	·	10.2	27.6	11.7	-36.1
COc1cc(OC)cc(-c2cc3nc(C)c(CCC(=O)O)c(C)n3n2)c1	60.8*	·	·	·	8.6	·	64.3*	1.6	90.4*
COc1ccc2c(c1)c(CC(=O)OCC(N)=O)c(C)n2C(=O)c1ccc(Cl)cc1	64.5*	0.9	6.4	8.5	-0.8	6.7	12.1	-3.3	-6.8
O=C1CCN(CCc2ccccc2)CCN1[C@H](CSc1ccccc1)Cc1ccccc1	62.1*	10.0	-6.7	3.1	12.5	-2.6	26.9	22.7	-12.0
O=C(NCc1ccco1)c1ccccc1NS(=O)(=O)c1ccc(Cl)s1	8.5	3.2	7.0	-1.8	-4.0	2.9	·	·	·
CCCN1CCN(C(=O)c2oc3c(Cl)cccc3c2C)CC1	10.2	8.3	10.8	3.8	-10.4	5.8	·	·	·
Clc1ccc(C2=Nn3c(nnc3-c3cc(-c4ccccc4)n[nH]3)SC2)cc1	6.5	19.0	-13.3	36.9	7.7	-4.5	·	·	·

From PubChem
